Among the data in PubChem BioAssay (EPA / NIEHS) are outcome and AC50 values, retold here.

Molecules are shown by their SMILES. Results filed as inconclusive are left out. Active and inactive are the calls of the source. Rule for the calls: active = hit-call score of the fitted dose curve at least 0.9, where 1 is the maximum; inconclusive = response in the unintended direction; inactive = score below 0.9.

Read-out in this test: xenobiotic metabolism (CYP1A1), CYP1A1 (gene 1543)
As to the kind of experiment: CLD_CYP1A1_24hr: CellzDirect (CLD) Gene Expression Assay for xenobiotic metabolism (CYP1A1) at 24 hours (AID 2283673). How it is done:
CLD_24hr is a cell-based, multiplexed-readout assay that uses hepatocyte, a human liver primary cell, with measurements taken at 24 hours after chemical dosing in a 96-well plate.CLD_CYP1A1_24hr is one of 16 assay component(s) measured or calculated from the CLD_24hr assay. It is designed to make measurements of mRNA induction, a form of inducible reporter, as detected with chemiluminescence signals by Quantitative Nuclease Protection Assay (qNPA) technology.Data from the assay component CLD_CYP1A1_24hr was analyzed at the endpoint, CLD_CYP1A1_24hr, in the positive analysis fitting direction relative to DMSO as the negative control and baseline of activity. Using a type of inducible reporter, gain-of-signal activity can be used to understand changes in the reporter gene as they relate to the gene CYP1A1. Furthermore, this assay endpoint can be referred to as a primary readout. To generalize the intended target to other relatable targets, this assay endpoint is annotated to the cyp intended target family, where subfamily is xenobiotic metabolism.
Human hepatocyte cultures were treated daily for two consecutive days with fresh dosing solutions containing appropriate concentrations of the 320 ToxCast chemicals (chemical identities were blinded to CellzDirect and other ToxCast collaborators), vehicle control (0.2% DMSO), and positive control inducers as summarized in Table 1. Due to the large number of treatment groups and chemicals examined, the ToxCast chemicals were divided into two groups (spanning two independent cultures of hepatocytes from separate donor preparations (Hu778: ToxCast plates 1 and 2; Hu776: ToxCast plates 3 and 4). Each preparation of human hepatocyte cultures was treated with respective vehicle control, medium only control, set of six positive controls/reference chemicals for the five hepatic receptor pathways, and a subset of eight of the ToxCast chemicals (indoxacarb, pyrithiobac-sodium, norflurazon, cyhalofop-butyl, methomyl, thiram, acetochlor, and propiconazole). These replicate data, coupled with internal replicates designed within the blinded ToxCast chemical library, provided additional data to evaluate interindividual differences between hepatocyte preparations and their potential impact on chemical profiles.Cell morphology and integrity were evaluated using phase-contrast microscopy as an indicator of hepatocyte cell health (Tyson & Green, 1987). Cultures for each treatment group (i.e., media, vehicle [0.2% DMSO], positive control inducers [multiple concentrations], and the ToxCast chemicals [multiple concentrations]) were observed and cell morphology was assessed relative to vehicle control cultures at each harvest time point (0, 6, 24, or 48 h). […] Images were evaluated at the conclusion of the study to assess changes in cell integrity and account for the effects of chemical exposure on uncharacteristic changes in concentration-dependent gene expression profiles. The results from these determinations of apparent cytotoxicity were annotated (yes/no) alongside the corresponding qNPA data for reference.At the conclusion of each treatment period, hepatocyte cultures (96-well) were washed with 1 volume of HBSS, lysed by addition of 25 ul ArrayPlate lysis buffer (HTG, Tucson, AZ), and 70 ul/well of Denaturation Oil, denatured by incubation at 95C for 10 min, and frozen at approximately -70C until analysis by nuclease protection assay (qNPA) (Roberts et al., 2007). For qNPA analysis, cell lysates were thawed at 50C for approximately 30 min, qNPA probes were added, and samples were incubated at 95C for 10 min to begin the detection process by denaturing the target RNA, dissociating the duplexes and secondary structure hybridization. At the conclusion of the hybridization period, S1 nuclease reagent was added to each sample to digest all nonprotected nucleotides at 50C for 60-90 min. […]
Take `CCCCCOC(=O)COc1cc(N2C(=O)C3=C(CCCC3)C2=O)c(F)cc1Cl`: the outcome was inactive.
On the same count and under the same terms, under `COC(=O)CSc1cc(N=c2sc(=O)n3n2CCCC3)c(F)cc1Cl` stands “inactive”.
In the case of `CC(C)(C)[C@@H](O)[C@@H](Cc1ccc(Cl)cc1)n1cncn1`, the AC50 is 12.1 µM (active).
Same read-out and setting: as for `C=CCOC(Cn1ccnc1)c1ccc(Cl)cc1Cl` (stereo unspecified), the figure is 1.07 µM (active).
In the case of `COc1nc(C)nc(NC(=O)NS(=O)(=O)c2ccccc2OCCCl)n1`, the result was inactive.
Regarding `S=C([S-])NCCNC(=S)[S-].[Mn+2]`, the call was inactive.
Regarding `CC1(C)C(C=C(Cl)Cl)C1C(=O)OCc1cccc(Oc2ccccc2)c1` (stereo unspecified), the result was inactive.
Take `c1ccc2[nH]c(-c3cscn3)nc2c1`: the AC50 was 0.226 µM (active).
Consider `CCCN(CCC)c1c([N+](=O)[O-])cc(C(F)(F)F)c(N)c1[N+](=O)[O-]`, for which the AC50 was 3.83 µM (active).
For the compound `COC(=O)c1ccc(I)cc1S(=O)(=O)NC(=O)Nc1nc(C)nc(OC)n1`, the compound was called inactive.
As to `COC(=O)c1ccccc1C(=O)O`, the concentration at half-maximal activity (AC50) is 0.117 µM (active).
Take `CCOC(=O)COc1cc(-n2ncc(C(F)(F)F)c(C)c2=O)c(F)cc1Cl`: the compound was classed as inactive.
Consider `CCN(Cc1c(F)cccc1Cl)c1c([N+](=O)[O-])cc(C(F)(F)F)cc1[N+](=O)[O-]`, for which the AC50 is 0.786 µM (active).
For the compound `CN(C)C(=O)Nc1ccc(Cl)c(Cl)c1`, the AC50 was 4.24 µM (active).
Still for that read-out and setting: under `COC(=O)c1cccc(C)c1S(=O)(=O)NC(=O)Nc1nc(OCC(F)(F)F)nc(N(C)C)n1` stands 5.36 µM (active); under `COC(=O)c1ccccc1S(=O)(=O)NC(=O)Nc1nc(OC(F)F)cc(OC(F)F)n1`, 0.0569 µM (active).
As to `CCOC(=O)NCCOc1ccc(Oc2ccccc2)cc1`, the call was inactive.
On the same count and under the same terms, under `Oc1ccc(C(c2ccc(O)cc2)C(Cl)(Cl)Cl)cc1` stands “inactive”.
Turning to `CSC(=O)c1cccc2nnsc12`, the AC50 is 20 µM (active).
Still for that read-out and setting: under `CCCCC(CC)CN1C(=O)C2C3C=CC(C3)C2C1=O` (stereo unspecified) stands 20 µM (active); under `CCCCOCCOCCOCc1cc2c(cc1CCC)OCO2`, 2.56 µM (active).
As to `CCCCCCC(C)OC(=O)COc1nc(F)c(Cl)c(N)c1Cl` (stereo unspecified), the result was inactive.
Still for that read-out and setting: as for `CCOC(=O)C(C)Oc1ccc(Oc2nc3ccc(Cl)cc3o2)cc1` (stereo unspecified), the entry is “inactive”; as for `CCNc1nc(N)nc(Cl)n1`, “inactive”; as for `O=C(O)C1(C(=O)Nc2ccc(Cl)cc2Cl)CC1`, “inactive”.
Still for that read-out and setting: under `COc1c(Cl)ccc(Cl)c1C(=O)O` stands “inactive”.
On to `COC(=O)c1c(Cl)nn(C)c1S(=O)(=O)NC(=O)Nc1nc(OC)cc(OC)n1`, for which the compound was called inactive.
Turning to `CCCN(CCC)C(=O)SCC`, the compound was called inactive.
Regarding `O=C(Nc1ccc([N+](=O)[O-])cc1Cl)c1cc(Cl)ccc1O`, the concentration at half-maximal activity (AC50) was 7.01 µM (active).
With `CCOC(=O)[C@H](C)Oc1ccc(Oc2nc3ccc(Cl)cc3o2)cc1`, the outcome was inactive.
Still for that read-out and setting: under `COC(=O)c1ccc(CNS(C)(=O)=O)cc1S(=O)(=O)NC(=O)Nc1nc(OC)cc(OC)n1` stands “inactive”; under `Cc1nn(C)c(Oc2ccccc2)c1C=NOCc1ccc(C(=O)OC(C)(C)C)cc1`, “inactive”.
As for `N#CSCSc1nc2ccccc2s1`, the AC50 is 4.74 µM (active).
As to `CCCCOC(=O)[C@@H](C)Oc1ccc(Oc2ccc(C(F)(F)F)cn2)cc1`, the AC50 is 20 µM (active).
In the case of `c1ccc(Nc2ccccc2)cc1`, the outcome was inactive.
On the same count and under the same terms, under `CC(C)(c1ccc(O)cc1)c1ccc(O)cc1` stands “inactive”.

For orientation: AC50 means the midpoint of the concentration-response curve, whichever way the signal moves.
